Most compounds without a hit are left out; they make up all but 11% or so of the library.
HPGD inh: blocks human HPGD enzyme activity; purified HPGD, NADH fluorescence kinetic, PGE2 substrate; Potency, µM, without a hit: at the highest dose activity change, negative = inhibition, actives largely listed as inhibitors; hit rate 4.3% among 150,000; AID 894; active = well fitted inhibition curve with a large enough effect, not every such curve was filed as active; inconclusive = small, poorly fitted or top-dose-only effect, or another doubt; inactive = no such curve, though single readings can be large or run the other way; also: potency is read from the fitted curve at half-maximal effect
Target sequence (P15428 whole entry, looked up): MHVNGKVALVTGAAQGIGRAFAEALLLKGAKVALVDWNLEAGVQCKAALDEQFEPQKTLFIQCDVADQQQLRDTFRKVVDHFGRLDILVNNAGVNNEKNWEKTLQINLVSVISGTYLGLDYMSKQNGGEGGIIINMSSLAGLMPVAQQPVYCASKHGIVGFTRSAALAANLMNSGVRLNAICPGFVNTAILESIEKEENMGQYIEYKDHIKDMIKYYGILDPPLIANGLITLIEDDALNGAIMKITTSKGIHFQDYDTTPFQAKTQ
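NADH formation kinetics: reaction with 30 uM PGE2 and 1 mM NAD+ (final), 20 nM enzyme, Tris-HCl pH 8 with Tween 20, after 15 min compound preincubation at room temperature. Fluorescence change, last versus first of five reads.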
IMPase Li cell: cell-permeable IMPase inhibitors with lithium potentiation. CHO-M1 cells, IP1 TR-FRET (IP-One), carbachol + lithium. Potency, µM (top dose mostly 59.4 µM), for the others: at the highest dose activity, negative = IMPase inhibition, hits mostly inhibitors. hit rate 0.35% among 210,000;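 also: IP1 builds up when IMPase is blocked and the TR-FRET signal falls; potency is read from the fitted curve at half-maximal effect; plate controls were basal vehicle for no effect and high inhibitor control for full effect; nearly all actives have a fitted effect of over 50% in size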
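Concentration–response in CHO-M1 cells, lithium-potentiated; 30 min at 37C. IP1 detected by competitive TR-FRET after 10 min lysis at RT. Hill-fitted AC50.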
ALDH1A1 block: inhibitors of human aldehyde dehydrogenase 1A1; hit rate 7.3% among 220,000; Potency, µM (top dose mostly 75.3 µM), for inactives: at the top dose activity, negative = inhibition, actives largely listed as inhibitors; Purified ALDH1A1, NADH fluorescence, propionaldehyde substrate; P00352; AID 1030; active = well fitted inhibition curve with a large enough effect, not every such curve was filed as active; inconclusive = small, poorly fitted or top-dose-only effect, or another doubt; inactive = no such curve, though single readings can be large or run the other way;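 also: potency is read from the fitted curve at half-maximal effect; plate controls were no enzyme wells and a reference inhibitor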
Target sequence (P00352 whole entry, looked up): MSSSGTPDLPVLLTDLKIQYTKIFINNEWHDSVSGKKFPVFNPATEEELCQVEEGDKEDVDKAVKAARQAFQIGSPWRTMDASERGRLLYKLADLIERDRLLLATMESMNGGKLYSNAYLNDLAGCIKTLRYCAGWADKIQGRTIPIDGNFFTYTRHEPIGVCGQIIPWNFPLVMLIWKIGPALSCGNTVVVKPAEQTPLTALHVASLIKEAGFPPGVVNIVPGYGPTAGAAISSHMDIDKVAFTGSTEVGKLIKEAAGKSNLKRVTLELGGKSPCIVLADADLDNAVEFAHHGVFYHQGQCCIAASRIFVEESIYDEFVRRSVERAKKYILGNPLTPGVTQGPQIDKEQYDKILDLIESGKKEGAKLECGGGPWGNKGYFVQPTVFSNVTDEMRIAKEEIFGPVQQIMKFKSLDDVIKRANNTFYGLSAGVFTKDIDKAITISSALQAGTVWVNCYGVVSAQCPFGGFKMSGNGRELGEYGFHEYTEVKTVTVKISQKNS
12-hLO inh: blocks human 12-lipoxygenase activity | purified 12-hLO, xylenol orange hydroperoxide absorbance | Potency, µM (doses to about 57.1 µM), for the others: at the highest dose activity change, negative = inhibition, usual class: inhibitors | hit rate 0.12% among 150,000; also: potency is read from the fitted curve at half-maximal effect; nearly all actives have a fitted effect of over 55% in size
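Hydroperoxide formation by human 12-lipoxygenase from 40 uM arachidonic acid was followed colorimetrically via ferric-xylenol orange complex, using the 573/405 nm absorbance ratio. Enzyme concentration was 150 nM, with 30 min reaction at room temperature.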
PNC inhibitor: inhibitors of perinucleolar compartment assembly; AID 2417; hit rate 3.1% among 140,000; PC3M PTB-GFP, PNC prevalence imaging, 16 h; stronger effect = lower value; activity change (PNC), negative = inhibition, % at 10 µM;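 active = readout at or below -70, meaning at least 70% loss of cells showing the perinucleolar compartment, a nuclear body marking cancer cells; inconclusive = readout between -30 and a set limit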;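 also: plate controls were DMSO wells for no effect and camptothecin positive control wells for full effect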
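Read-out is percentage of cells bearing a perinucleolar compartment, from automated 20x imaging of fixed, Hoechst-stained PC3M PTB-GFP cells. Cells were seeded 4 h, then exposed 16 h to compound (23 nl of library stock) in duplicate plates.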
IMPase cell inh: IMPase inhibition in cells; P97697; CHO-M1 cells, IP1 accumulation, HTRF TR-FRET ratio; inhibition (IP1 accumulation), % at 46.1 µM; 120,000 tested, under 10 active; AID 901; active = well fitted curve in the direction sought with a large enough effect in the signal ratio, not every such curve was filed as active; inconclusive = small, poorly fitted or top-dose-only effect, or a change in a side signal; inactive = no such curve, though single readings can be large or run the other way; the % refers to the signal ratio;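 also: cells stimulated with carbachol in lithium chloride buffer; plate controls were DMSO basal wells for no effect and reference inhibitor wells for full effect; higher means more IMPase inhibition seen as more IP1 and lower FRET ratio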
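The IP-One HTRF competitive assay in carbachol-stimulated CHO-M1 cells quantifies cellular IP1. Compounds spanned up to 46 uM final, and activity is expressed as AC50 from concentration-response fits of the ratio and donor data.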
Starred values were filed as active, the others as inactive; ? = inconclusive; . = no result given; [ ] = dose if it differs, or a comment. Unless noted, calls follow the shape of the dose curve; as a rule, active = well fitted curve in the direction sought with a large enough effect; inconclusive = small, poorly fitted or top-dose-only effect, or another doubt; inactive = no such curve, though single readings can be large; an effect the other way counts as inactive or inconclusive. Unless noted, % is scaled to controls: 0 for no effect and ±100 for the full control effect.

SMILES	HPGD inh	IMPase Li cell	ALDH1A1 block	12-hLO inh	PNC inhibitor	IMPase cell inh
c1coc(-c2nnc3sc(C4CCCCC4)nn23)c1	25µM*	22%[38.3 µM]	13µM*	-9%	-3	7
Cc1nn(-c2cccc(Cl)c2)c(Cl)c1/C=N/NC(=O)c1cccnc1	-2%	9%	-1%	-2%	-86*	.
CCOC(=O)c1c(N)sc(C(=O)OCCOC)c1C	.	-2%	14µM*	.	.	.
CCC(CO)n1c(SCc2cc(=O)oc3cc(C)ccc23)nc2ccccc2c1=O (stereo unspecified)	-12%	-4%[38.3 µM]	4.5µM*	-10%	?	4
Cc1cc(N(C)C)c(C#N)c(NCc2ccccc2)n1	-25%	0%[38.3 µM]	2%	-4%	27	11
CC1(C)CC(=O)c2c(oc3cc4c(cc23)OCO4)C1	2.5µM*	23%	7.9µM*	?	.	.
C/C(=N\NC(=O)c1ccccc1)c1cc2cc([N+](=O)[O-])ccc2oc1=O	25µM*	4%	-15%	-4%	?	-1
CCN(CC)c1ccc(-c2nn3c(-c4n[nH]c5c4CCC5)nnc3s2)cc1	?	-1%[38.3 µM]	?	-1%	-99*	1
COC(=O)CSc1nc(-c2ccccc2)c2c(c1C#N)CCCC2	?	-29%[38.3 µM]	?	7%	?	?
Cc1cc2nc(-c3ccc(Br)cc3)cc(C(F)(F)F)n2n1	.	.	.	.	.	-9
O=C(/C=C/c1cccc([N+](=O)[O-])c1)NCCSCc1ccc(Cl)cc1	-26%	27%	22µM*	-17%	-16	.
Cc1ccc(S(=O)(=O)N(C)C)cc1NC(=O)CCc1ccccc1	.	.	4.5µM*	.	.	.
CN(C)c1nc(N)nc(CSc2n[nH]c(-c3ccccc3)n2)n1	4µM*	13%[38.3 µM]	9%	-2%	-29	9
Cc1nc(CSc2nc3[nH]ncc3c(=O)n2-c2ccccc2)cs1	-8%	16%[38.3 µM]	13µM*	-3%	-18	15
COc1ccc(Cl)cc1NC(=O)CCN1CCN(C)CC1	1%	26%[38.3 µM]	7%	0%	5	4
COc1ccc(S(=O)(=O)N(CC(=O)Nc2cccnc2)c2ccc(C)cc2)cc1OC	.	.	.	.	.	-6
CCCS(=O)(=O)N1CCCC(C(=O)NC2CCCC(C)C2C)C1 (stereo unspecified)	-6%	0%[38.3 µM]	-4%	5%	-82*	-11
Cc1c(C(=O)N2CCN(c3ccccn3)CC2)oc2ccccc12	-21%	37%[38.3 µM]	14µM*	-12%	37	1
Cc1noc(C)c1C(=O)N1CCC(C(=O)c2ccc(F)cc2F)CC1	.	.	8%	.	.	.
O=C(Cc1cccs1)NCc1cccnc1	-3%	-1%[38.3 µM]	8%	-1%	18	-3
CO[C@@H]1[C@@H]2OP(=O)(O)OC[C@H]2O[C@H]1n1c(Sc2ccc(Cl)cc2)nc2c(N)ncnc21	-4%	-6%	2%	-2%[0.00818 µM]	.	.
O=S(=O)(c1ccccc1)c1nc(-c2ccccc2)oc1N1CCCCC1	?	29%[38.3 µM]	0.45µM*	-8%	-18	8
c1ccc(-c2nc(-c3ccccc3)c(NC3CCCCC3)o2)cc1	-1%	-2%	1%	4%	.	.
O=C(C1CCC(CNc2c(N3CCCCC3)c(=O)c2=O)CC1)N1CCCCC1 (stereo unspecified)	0.4µM*	-3%[38.3 µM]	-1%	-1%	-23	4
CCOc1ccc(C2=CS/C(=C(\C#N)c3nnc4n3CCCCC4)N2CC)cc1	?	17%[38.3 µM]	?	-2%	?	5
SMILES	HPGD inh	IMPase Li cell	ALDH1A1 block	12-hLO inh	PNC inhibitor	IMPase cell inh
O=C(CN1CC(=O)Nc2ccccc21)Nc1ccc(F)c(F)c1	.	1%	6.3µM*	.	.	.
N#C/C(=C\c1ccc(N2CCCCC2)o1)C(=O)Nc1cccc(Br)c1	-18%	9%	?	0%	-108*	.
S=C(NCc1cccs1)Nc1ccccc1	13µM*	0%	?	-8%	40	.
COc1ccc(Nc2nc(-c3cc4cccc(OC)c4oc3=O)cs2)cc1	-12%	3%	22µM*	2%	14	-4
CCCCCCCc1cc2c(cn1)C(=O)C(C)(OC(C)=O)C(O)=C2Cl (stereo unspecified)	-11%	-6%	?	.	.	.
CCOC(=O)C1CCN(C(=O)Nc2ccc(Cl)cc2Cl)CC1	-10%	-4%	10%	-5%	2	.
COc1ccc(C(C)=O)cc1COc1cc(C)c(Cl)c(C)c1	.	.	1%	.	.	.
Cc1ccc(C(C(=O)NCc2ccccc2)N(C(=O)c2csnn2)c2cccc3ccccc23)o1 (stereo unspecified)	-12%	-3%[38.3 µM]	?	-15%	19	21
C=CC1=C2C=C(C3CC3)N(CCN3CCOCC3)C=C2C(=O)C(C)(OC(=O)c2ccco2)C1=O (stereo unspecified)	-2%	9%	?	-1%[11.4 µM]	.	.
CSC1=C(C#N)C(c2ccc(C(C)C)cc2)CC(=O)N1 (stereo unspecified)	-5%	11%[38.3 µM]	?	2%	33	8
CCOc1ccccc1NC(=O)c1ccc(S(=O)(=O)N(C)C)cc1	-18%	61%[38.3 µM]	14µM*	-5%	-21	-6
O=C1NN(c2ccc(F)cc2)C(=O)/C1=C/c1cccs1	.	10%	25µM*	.	.	.
CCCCCOc1ccc(/C=c2\sc3nc(=O)c(-c4ccccc4)nn3c2=O)cc1OC	-16%	-2%	11µM*	-1%	20	-6
O=C(NCc1ccccn1)c1c(Cl)cccc1Cl	-26%	0%[38.3 µM]	6%	-2%	-1	-7
Cc1cccnc1NC(=S)NCc1ccco1	.	18%	13µM*	.	.	.
O=C(CCS(=O)(=O)c1cc(Br)cc2c1N(C(=O)C1CC1)CC2)N1CCN(c2ccc(F)cc2)CC1	.	.	.	.	.	3
Cc1ccccc1NC(=O)CCC(=O)N/N=C/c1ccncc1	-2%	2%[38.3 µM]	14%	-7%	-17	2
O=C(Cn1cncn1)NCc1cc(F)ccc1F	.	1%	5%	.	.	.
Cc1sc2nc(SC3CCOC3=O)n(Cc3ccccc3)c(=O)c2c1C (stereo unspecified)	.	13%	16µM*	.	.	.
COc1ccc(-c2ccc(S(=O)(=O)NCC3CCCO3)cc2)cc1 (stereo unspecified)	?	1%	?	-7%	5	.
CC(C)Cn1c(SCC(=O)N2CCN(C(=O)c3ccco3)CC2)nc2ccccc2c1=O	.	21%	32µM*	.	.	.
COc1ccccc1-c1cc(C(F)(F)F)nc(S(=O)(=O)CCCC(=O)NC(C)C)n1	?	6%[38.3 µM]	-4%	0%	7	6
COc1ccc(C2C(C#N)=C(N)Oc3c2sc2nc(C)cc(C)c32)cc1 (stereo unspecified)	-6%	41%[38.3 µM]	-1%	-4%	14	0
CCCC/C=C/C(NC(=O)c1ccc(C(F)(F)F)cc1)c1ccccc1 (stereo unspecified)	-17%	2%	-13%	2%	.	.
COc1cc2c(cc1OC)C1=C(C#N)COCN1CC2	?	-4%[38.3 µM]	?	-21%	4	16
Cc1cccc(-n2c(O)c(C=NC3CCS(=O)(=O)C3)c3ccccc3c2=O)c1 (stereo unspecified)	-28%	17%[38.3 µM]	16µM*	3%	-17	4
CCN1CCN(C(=O)NC(C(=O)NC2C(=O)N3C2SC(C)(C)C3C(=O)O)c2ccccc2)C(=O)C1=O (stereo unspecified)	-7%	-3%	1%	-4%	.	.

Assay outcomes (PubChem BioAssay)
